Calls of active or inactive are those of the source.

The assay is described as follows: S. cerevisiae RM11-1a growth modifiers, primary screen, strain RM11-1a, OD600, basal, 24 h (AID 1177).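 Further: cultures grown under basal conditions with no added stressor; test concentration not given here.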 The following applies: OD600, 24 h, higher = more signal, called active from +8 up or from −8 down.
For `CC=CC1=C(CO)[C@H](O)[C@H]2O[C@H]2[C@H]1O`, the z-score is 0.618 (inactive).

As to `COCCNC(=O)OCC1CCCC2(CC(OC(=O)NCCc3ccc(F)cc3)CC(CCC(=O)N[C@@H](C)C(=O)OC)O2)O1` (stereo partly specified), the z-score was 0.684 (inactive).

On to `CC(C)[C@H](NC(=O)OC(C)(C)C)[C@@H](O)CC(=O)OC(C)(C)C`, for which the z-score is 0.259 (inactive).

For the molecule `CCc1cc2c(nc1CC)CCN(CCC(C)=NOC[C@@H](O)COCc1ccco1)C2`, the z-score was -0.727 (inactive).

For `CCOC(=O)[C@H](Cc1ccccc1)NC(=O)CCC1CC(OC(=O)NCc2ccc3c(c2)OCO3)CC2(CCCC(COC(=O)NCc3ccccc3)O2)O1` (stereo partly specified), the z-score was 0.864 (inactive).

With `C=CCOC(=O)[C@H]1[C@@H]2C(=O)O[C@@H](c3ccccc3)[C@@H](c3ccccc3)N2[C@@H](c2ccc(OCCOC(=O)[C@H]3C[C@H]4C(=O)N[C@@H](Cc5ccccc5)C(=O)N4[C@H]3c3ccc(O)cc3)cc2)[C@]12C(=O)Nc1ccccc12`, the z-score is 1.71 (inactive).

Turning to `C=CC[C@@H]1C=C[C@H](ON=C2c3cc(OC)ccc3O[C@H](c3cccc(OC)c3)[C@H]2O)[C@@H](CO)O1`, the z-score is -0.7 (inactive).

`CC(C)(C)N1C(=O)[C@H]2[C@H]3[C@H](O)[C@H](O)CC(=NO[C@@H]4O[C@H](CO)[C@@H](O)[C@H](O)[C@H]4O)[C@@H]3CC[C@H]2C1=O`: the z-score was -0.471 (inactive).

In the case of `CC(C)=NOCc1cccc(-c2cc(-c3ccccc3)no2)c1`, the z-score was -0.39 (inactive).

Consider `C[C@H]1CC[C@@H](C(=O)O)N[C@@H]1c1ccc(C#CCN(C)C)cc1`, for which the z-score is -0.191 (inactive).

For the molecule `CO[C@H]1COC(=O)[C@H](C)NC(=O)[C@@H](C)COC(=O)CC=C[C@@H]1C`, the z-score was -0.477 (inactive).

`COC(=O)CC=C[C@H](C)[C@H](CO)NS(=O)(=O)c1ccc(C)cc1`: the z-score is -0.513 (inactive).

Regarding `Cc1cc2c(nc1C)CCCN2CC(C)ON=C1[C@H]2CCn3c(=O)n(-c4ccccc4)c(=O)n3[C@H]2[C@H](O)[C@@H]2O[C@H]12` (stereo partly specified), the z-score is -0.488 (inactive).

In the case of `CC(C)OC(=O)C=C1C[C@@H](c2ccc(C#N)cc2)O[C@@H](c2ccc(C#N)cc2)O1`, the z-score is 0.146 (inactive).

Turning to `CO[C@H]1COC(=O)[C@H](C)COC(=O)CC=C[C@@H](C)[C@H](OC)COC(=O)CC=C[C@@H]1C`, the z-score is -0.192 (inactive).

`CC(CCN1CCc2nc(-c3ccccc3)c(-c3ccccc3)cc2C1)=NO[C@@H](C)c1cn([C@H](CO)Cc2ccccc2)nn1`: the z-score is -2.23 (inactive).

As to `COc1ccc([Si](C)(C)[C@@H]2[C@@H](CC(=O)N3CCC[C@H]3CO)O[C@]3(C(=O)N(Cc4cccc(N5CCC5=O)c4)c4ccccc43)[C@H]2C)cc1`, the z-score was 1.03 (inactive).

With `COc1ccccc1CN1C(=O)c2ccccc2[C@@H](C(=O)NCC(F)(F)F)[C@@H]1c1ccc(CO)cc1`, the z-score is -0.0178 (inactive).

`[N-]=[N+]=NCc1ccccc1[C@@H]1OC(c2ccc(OCCCO)cc2)=N[C@]1(Cc1ccccc1)C(=O)N1CCOCC1`: the z-score was 0.165 (inactive).

For `CC(C)(C)OC(=O)CC[C@]1(C(=O)NCc2ccccc2)N=C(c2ccc(OCCCO)cc2)O[C@H]1c1ccccc1`, the z-score was 0.543 (inactive).

With `CC1CC/C=C\[C@H]2OC34C=CCN(Cn5nnc6ccccc65)C(=O)[C@H]3N(CCO)C(=O)[C@@H]4C2C(=O)O1` (stereo partly specified), the z-score is -0.943 (inactive).

Consider `CCOC(=O)CCN1C(=O)[C@H]2[C@H]3[C@H](O)C=CC(=O)[C@@H]3CC[C@H]2C1=O`, for which the z-score was 0.713 (inactive).

`O=C1C[C@@H](O)[C@@H](O)[C@@H]2[C@@H]3C(=O)N(Cc4ccc5c(c4)OCO5)C(=O)[C@@H]3CC[C@@H]12`: the z-score is 0.258 (inactive).

Regarding `CCN1C(=O)[C@H]2[C@H]3[C@H](O)[C@H](O)CC(=NO[C@@H]4O[C@H](CO)[C@@H](O)[C@H](O)[C@H]4O)[C@@H]3CC[C@H]2C1=O`, the z-score was -0.654 (inactive).

`C#CCCCON=C1C[C@@H](O)[C@@H](O)[C@@H]2[C@@H]3C(=O)N(Cc4ccccc4)C(=O)[C@@H]3CC[C@H]12`: the z-score was -1.59 (inactive).

Regarding `C[C@@H](c1ccccc1)N1C(=O)[C@H]2[C@H]3[C@H](O)[C@H](O)CC(=NNC(=O)OCc4ccccc4)[C@H]3CC[C@H]2C1=O`, the z-score was 0.993 (inactive).

For the molecule `COC(=O)[C@H](C)NC(=O)CCC1CC(OC(=O)NCc2cccc3ccccc23)CC2(CCCC(COC(=O)NCCc3ccc(Cl)cc3)O2)O1` (stereo partly specified), the z-score is -0.425 (inactive).

Turning to `CCc1cc2c(nc1CC)CCN(CCC(C)=NOC(C)CN1CCCc3nc(C)c(C)cc31)C2` (stereo unspecified), the z-score was -0.173 (inactive).

Turning to `COC(=O)[C@@]1(Cc2ccc(OC)cc2)[C@H]2c3cc(C(=O)N4CCCC4)n(Cc4cc(F)c(F)c(F)c4)c3C[C@H]2CN1C(=O)c1ccccc1`, the z-score was 0.0628 (inactive).

As to `CN1C(=O)C2C=CC(C(O)c3ccc(Br)cc3)N(N(c3ccccc3)c3ccccc3)C2C1=O` (stereo unspecified), the z-score is 1.32 (inactive).

In the case of `CCOC(=O)NN=C1C[C@@H](O)[C@@H](O)[C@@H]2[C@@H]3C(=O)N(CC)C(=O)[C@@H]3CC[C@@H]12`, the z-score was -0.823 (inactive).

As to `O=C(CS)NCCCCCNC(=O)[C@@H]1C[C@@H]2C(=O)N[C@@H](Cc3ccccc3)C(=O)N2[C@@H]1c1ccc(O)cc1`, the z-score was 0.349 (inactive).

Turning to `C=CC[C@]1(C(=O)NCc2ccccc2)N=C(c2ccc(OCCCO)cc2)O[C@H]1c1ccccc1`, the z-score was 1.15 (inactive).

For `O=C1[C@H]2[C@H]3[C@H](O)[C@H](O)CC(=NOCc4ccccc4)[C@H]3CC[C@H]2C(=O)N1c1cccc(Oc2ccccc2)c1`, the z-score was -0.0244 (inactive).

As to `COC(=O)CC=C[C@@H](C)[C@H](OC)c1ccccc1Br`, the z-score was 0.791 (inactive).

For the molecule `CCN1C(=O)[C@H]2[C@H]3[C@H](O)C=CC(=O)[C@@H]3CC[C@H]2C1=O`, the z-score was 0.197 (inactive).
